Screening data from PubChem BioAssay.
Sampled rows, rich in hits. Any-hit rate of the full collection: about 3.5%.
FBW7 activator – activators of human E3 ligase FBW7. AlphaScreen FBW7–phospho-cyclin E peptide binding, activator screen. 650,000 compounds, 0.13% hits. Q969H0. normalized activity (activation), % at 26.1 µM; in the data active = normalized activity above about 1.9%;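 also: purified mutant Fbw7 with reduced substrate affinity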
MITF inh – human MITF inhibition, primary screen; AlphaScreen MITF homodimerization, bead proximity signal; inhibition, % at 2.6 µM; 650,000 compounds, 0.91% hits; in the data active = inhibition above about 50%;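 also: 0% = vehicle wells with protein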
GPR151 activ – activates the human receptor GPR151 | Q8TDV0 | PathHunter beta-arrestin GPR151 cells, luminescence | activation, % at 11.2 µM | 650,000 compounds, 1% hits | AID 1508602; in the data active = activation above about 4.9%;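 also: 0% = median of compound wells and 100% = cells with positive control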
Target sequence (Q8TDV0 whole entry, looked up): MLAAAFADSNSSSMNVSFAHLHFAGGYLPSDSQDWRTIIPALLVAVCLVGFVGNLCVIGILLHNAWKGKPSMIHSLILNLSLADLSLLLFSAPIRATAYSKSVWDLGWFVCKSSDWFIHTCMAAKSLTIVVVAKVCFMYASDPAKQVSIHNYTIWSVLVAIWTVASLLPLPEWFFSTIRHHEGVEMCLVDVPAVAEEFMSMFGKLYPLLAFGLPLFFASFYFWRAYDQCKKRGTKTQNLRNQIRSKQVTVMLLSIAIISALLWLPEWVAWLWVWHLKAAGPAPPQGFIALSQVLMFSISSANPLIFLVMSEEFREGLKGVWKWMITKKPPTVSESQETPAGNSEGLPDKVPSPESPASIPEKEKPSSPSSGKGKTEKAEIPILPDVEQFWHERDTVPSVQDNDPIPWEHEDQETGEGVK
TEAD-YAP block – TEAD-YAP interaction inhibition | HEK-TIYL cells, TEAD-Gal4/YAP UAS-luciferase luminescence | inhibition, % at 9.12 µM | 640,000 compounds, 1.4% hits; in the data active = inhibition above about 32%;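 also: 0% = median of test compound wells and 100% = reference inhibitor wells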
Active calls of the source: *.

SMILES | FBW7 activator | MITF inh | GPR151 activ | TEAD-YAP block
O=C(Nc1ccc2c(c1)OCO2)c1cc(C2CC2)on1 | 0.2 | -12.7 | 1.3 | -46.6
CC(C)(C)c1cc(CC(=O)O)c2c(c1)C(C)(C)CC2 | 0.7 | 7.3 | -1.9 | 47.9*
O=C(Nc1nc2ccc(C(=O)N3CCOCC3)cc2s1)c1cccs1 | 0.2 | 14.9 | -9.5 | 41.8*
CC(C)c1ccc2oc(-c3ccc(Cl)c(NC(=O)COc4ccc(Cl)cc4)c3)nc2c1 | 0.2 | -7.5 | 0.0 | -6.1
COc1ccc(-c2cc(C(=O)NN)[nH]n2)cc1 | 0.4 | 0.1 | -0.8 | 61.6*
COc1ccc2nc(NC(=O)c3ccoc3C)sc2c1 | -0.1 | 10.4 | -9.6 | 58.8*
O=C(CC1C(=O)N(c2ccc(Cl)cc2)C(=S)N1CCc1ccc(Cl)cc1)Nc1ccc(F)cc1 (stereo unspecified) | 2.0* | 20.6 | -1.0 | -11.1
CC(=O)c1c(C)[nH]c(C(=O)OCC(=O)Nc2ccc(C)c(Cl)c2)c1C | -0.1 | 4.2 | 1.6 | 9.1
COc1cc(/C=N\NC(=O)c2c(C)nc3ccc(Cl)cn23)cc(OC)c1OC | -0.1 | 5.3 | 0.2 | 5.3
CC1=C(C(=O)OC(C)C)C(c2ccccc2I)C2=C(CCCC2=O)N1 (stereo unspecified) | 0.0 | 13.9 | -1.1 | 6.8
O=C(/C=C/c1ccc(F)cc1)c1ccc(N2CCOCC2)cc1 | 0.0 | 2.2 | 1.0 | -12.7
C=CCn1c(Sc2ccc([N+](=O)[O-])cn2)nnc1-c1ccc(OC)cc1 | 0.0 | -6.7 | -0.3 | 48.0*
C=CCNC(=O)CSc1ccc(C(=O)Nc2ccccc2C(F)(F)F)cc1[N+](=O)[O-] | 0.0 | 4.6 | -0.1 | 0.9
CCOc1ccc(NC(=O)COc2ccc(SC)cc2)cc1 | 0.0 | 13.1 | 0.9 | 15.2
CCOC(=O)c1c(NC(=O)COc2cccc(Br)c2)sc2c1CCCCC2 | 0.6 | 21.4 | 1.4 | -17.6
Cc1cc(OCC(=O)NNC(=O)CCc2ccccc2)ccc1Br | 2.3* | 6.8 | -0.7 | 5.9
CCCCNC(=O)c1c(Cl)nc(Cl)c([N+](=O)[O-])c1Cl | -0.1 | -0.5 | -0.7 | 45.0*
Cc1cccc(C)c1OCC(=O)N/N=C/c1ccccc1F | 0.1 | 10.2 | 0.3 | 36.7*
COC(=O)c1c(NC(=O)c2ccccc2OC)sc(C)c1C | 0.3 | 6.7 | -0.2 | 10.8
COc1ccc(-c2[nH]c(-c3ccc4c(c3)OCO4)nc2-c2ccccc2)cc1 | -0.2 | -3.3 | 0.5 | 1.1
CC(=O)N1CCc2ccc(NS(=O)(=O)c3ccc(C(C)(C)C)cc3)cc21 | 0.1 | 6.6 | 1.7 | 32.4*
Cc1occc1C(=O)N/N=C/c1c(O)ccc2ccccc12 | -0.7 | -8.8 | 0.5 | 46.7*
S=C(NCCc1ccccc1)N/N=C/c1ccccn1 | -0.4 | 37.7 | -1.7 | 80.5*
COc1cccc(C2N(c3ccccc3)N=C(C(C)=O)N2c2ccc(C)c(C)c2)c1OCc1ccccc1 (stereo unspecified) | 0.3 | -22.6 | 1.5 | 54.0*
COc1ccc(N2CCN(CC(=O)N3c4ccccc4CC3C)CC2)cc1 (stereo unspecified) | 0.8 | 64.8* | 0.9 | 4.5
SMILES | FBW7 activator | MITF inh | GPR151 activ | TEAD-YAP block
Cc1cc(CNC(=S)NCc2ccc(Cl)cc2)nn1C | 0.0 | 12.9 | -0.7 | 9.6
Cn1cnnc1SCCNCCO | -0.2 | 33.7 | 1.1 | 9.9
S=C(NCCCn1ccnc1)Nc1ccc(Oc2ccccc2)cc1 | -0.3 | -10.8 | 0.5 | 0.6
COc1ccc(-c2cc3ccc(O)cc3oc2=O)cc1OC | 1.0 | 8.8 | -12.6 | -7.0
O=C1/C(=C\C=C/c2ccc([N+](=O)[O-])o2)C(C(F)(F)F)=NN1c1ccccc1[N+](=O)[O-] | 0.8 | 89.7* | 1.4 | 15.3
CN(C)c1ccc(C(=O)N2CCOCC2)cc1 | 1.4 | 7.0 | -0.5 | 4.7
COc1cc(C)c(CN2CCc3nnc(CNC(=O)CCc4cccnc4)n3CC2)cc1C | -0.1 | 6.1 | 0.9 | 4.4
CCOc1ccc(C=Nc2ccc(C(=O)O)cc2)c(O)c1 | 0.1 | 14.4 | -1.3 | -12.6
O=C(Cn1c(=O)oc2ccccc21)NCc1ccc(F)cc1 | 0.0 | 14.7 | 0.9 | -4.0
COc1ccc(-c2nc(Nc3ccc(N4CCOCC4)cc3)c3[nH]cnc3n2)cc1 | -0.3 | -5.4 | 0.0 | 64.2*
COc1ccccc1N1C(=O)/C(=C\c2cccn2C)C(=O)NC1=S | 0.4 | 55.7* | 0.2 | 14.1
O=C(NCCNc1ncnc2sc3c(c12)CCCC3)c1ccccc1F | -0.1 | 13.0 | 0.0 | 10.7
O=C(/C=C/c1ccc(I)o1)OCC(=O)c1cccs1 | 0.1 | 21.5 | 1.6 | 1.3
COc1cc2c(-c3ccccc3Br)nc3c(c(C)nn3-c3ccccc3)c2cc1OC | 0.0 | 10.4 | 0.3 | 9.9
COc1cc(Nc2nc(Nc3ccc(NC(C)=O)cc3)c3ncn(-c4ccccc4)c3n2)cc(OC)c1OC | 0.1 | -8.6 | -1.6 | 39.0*
CC(C)C(=O)N1CCCC(c2nnc(-c3ccccc3F)s2)C1 (stereo unspecified) | 0.0 | 8.3 | -6.2 | 92.6*
CC(O)CNCc1ccc(OCc2ccccc2)cc1 (stereo unspecified) | 0.1 | 20.0 | -1.7 | -29.6
Cc1cc(N2CCCCC2)nc(NCCNS(=O)(=O)Cc2ccccc2)n1 | -0.2 | 4.4 | -0.6 | 55.5*
O=C(Nc1nnc(COc2ccc(C3CCCCC3)cc2)s1)C12CC3CC(CC(C3)C1)C2 | 1.9* | 26.3 | -0.6 | -10.4
O=C(c1ccc2c(=O)n(-c3ccccc3)c(=S)[nH]c2c1)N1CCCCC1 | 0.0 | 8.8 | -0.4 | 42.9*
COc1ccc(Nc2c(-c3ccccc3)c(=O)c2=O)cc1 | 0.0 | -2.4 | 1.2 | 60.1*
Cc1ccc(NC(=O)c2ccccc2NC(=O)c2ccccc2F)c(C(=O)c2ccccc2)c1 | -0.1 | 2.9 | 1.9 | 3.8
O=C(NNC(=O)c1cc2cc(Br)ccc2oc1=O)c1ccc(O)cc1O | -0.3 | 29.9 | 0.3 | 34.1*
CC(=O)c1cccc(N=Cc2ccc(OC(=O)c3ccccn3)cc2)c1 | -0.3 | 19.8 | -2.4 | -7.1
O=C(NCCOc1ccccc1)c1cccc(Nc2ccc(N3CCOCC3)cc2)n1 | -0.2 | 0.7 | 3.6 | 47.0*
SMILES | FBW7 activator | MITF inh | GPR151 activ | TEAD-YAP block
COc1ccc2occ(C(=O)c3oc4ccc(Cl)cc4c3N)c2c1 | 0.0 | -10.1 | -0.8 | 57.0*
Fc1ccc(/C=N/Nc2ccc3nncn3n2)cc1 | 0.0 | -8.0 | 2.7 | -6.7
CCOC(=O)C1C(=O)NC(SC)=C(C#N)C1c1ccccc1I (stereo unspecified) | 0.0 | 12.2 | 1.1 | -4.4
O=C(Nc1cccc2cnccc12)c1cccc(S(=O)(=O)N2CCCCCC2)c1 | 0.4 | 8.5 | 1.1 | 38.2*
CC(C)n1cnc2c(NCc3nc4ccccc4[nH]3)nc(N3CCOCC3)nc21 | 0.2 | -1.7 | -0.7 | 79.2*
COc1ccccc1CN1CCNC(=O)C1CC(=O)NCc1ccc(F)cc1 (stereo unspecified) | -0.1 | 11.6 | 0.4 | 16.8
Nc1ccc(-c2cc3ccccc3oc2=O)cc1 | 0.2 | -3.6 | -0.2 | 70.2*
Oc1ccc(Nc2nccn3c(-c4ccsc4)cnc23)cc1 | 0.0 | -5.6 | -0.7 | 37.0*
